According to PubChem BioAssay (NCI):
This is part of a sample that, as a whole, favours compounds with a hit. Of some 79,000 tested, about 15% had one in any assay. Active and inactive are the calls of the source. No stated cut-off is given here; in the data, active means growth inhibition above about 70%; inactive means the rest.

Assays:
[1] = NCI Yeast Anticancer Drug Screen. Data for the rad52 strain (AID 147);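 further: 0% = growth of vehicle-treated control cultures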; settings: S. cerevisiae rad52 mutant growth inhibition, stronger effect = higher value
Outline: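 Screen used a yeast mutant impaired in DNA repair. After compound exposure, growth was measured. Values reflect inhibition compared with vehicle-treated cells.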

[2] = NCI Yeast Anticancer Drug Screen. Data for the wt1 strain (AID 149);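 further: 0% = growth of vehicle-treated wt1 cultures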; settings: S. cerevisiae wt1 strain (SPY 50644) growth inhibition, stronger effect = higher value
Outline: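 Each compound is tested on wt1 yeast and the loss of growth versus vehicle gives the inhibition value.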

[3] = NCI Yeast Anticancer Drug Screen. Data for the rad50EPP+ strain (AID 151);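 further: 0% = growth of vehicle-treated control cultures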; settings: S. cerevisiae rad50 mutant strain, stronger effect = higher value
Outline: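 Exposing the rad50EPP+ strain to each compound, growth was compared with vehicle-only cultures to give inhibition.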

[4] = NCI Yeast Anticancer Drug Screen. Data for the mgt1 strain (AID 153); settings: S. cerevisiae mgt1 mutant growth inhibition, stronger effect = higher value
Outline: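 Genetically defined yeast (mgt1) treated with compound; inhibition of growth expressed against vehicle-treated controls.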

[5] = NCI Yeast Anticancer Drug Screen. Data for the rad50 strain (AID 155);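 further: 0% = growth of vehicle-only cultures of the same strain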; settings: S. cerevisiae rad50 strain growth inhibition, stronger effect = higher value
Outline: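 Vehicle-treated cultures provide the reference for the growth inhibition reported for compound-exposed, repair-deficient yeast.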

[6] = NCI Yeast Anticancer Drug Screen. Data for the mec2-1 strain (AID 157); settings: S. cerevisiae mec2-1 strain, stronger effect = higher value
Outline: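 Readout is yeast growth inhibition, normalised to vehicle-treated controls, in the mec2-1 strain exposed to compound.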

[7] = NCI Yeast Anticancer Drug Screen. Data for the rad14 strain (AID 159);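 further: 0% = growth of vehicle-treated control cultures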; settings: S. cerevisiae rad14 strain growth inhibition, stronger effect = higher value
Outline: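 Inhibition of growth is reported for a repair-deficient yeast mutant following compound treatment, calculated relative to cultures that received vehicle.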

[8] = NCI Yeast Anticancer Drug Screen. Data for the sgs1 mgt1 strain (AID 161);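 further: 0% = growth of cultures given vehicle only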; settings: S. cerevisiae sgs1 mgt1 strain, stronger effect = higher value
Outline: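 Compounds are added to genetically altered yeast, and growth is compared with cultures given vehicle alone to give percent inhibition.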

[9] = NCI Yeast Anticancer Drug Screen. Data for the CLN2oe strain (AID 163);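 further: 0% = growth of vehicle-only control cultures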; settings: S. cerevisiae CLN2oe strain, stronger effect = higher value
Outline: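 Values reflect how much compound exposure reduced yeast growth, referenced to vehicle-exposed cells. Assay organism is a strain with a defined genetic change affecting cell-cycle control.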

[10] = NCI Yeast Anticancer Drug Screen. Data for the cln2 rad14 strain (AID 165);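 further: 0% = growth equal to vehicle treated cultures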; settings: S. cerevisiae cln2 rad14 strain, stronger effect = higher value
Outline: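 Relative to vehicle controls, growth inhibition of compound-treated cln2 rad14 yeast was recorded.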

[11] = NCI Yeast Anticancer Drug Screen. Data for the bub3 strain (AID 167); settings: S. cerevisiae bub3 mutant strain, stronger effect = higher value
Outline: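 Mutant yeast screening strain plus compound; vehicle-treated cultures serve as the 0% inhibition reference.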

[12] = at 5.0 µM (retest, dose inferred, filed as 0.5)
[13] = at 50.0 µM (retest, dose inferred, filed as 5.0)

Measured: growth inhibition

Cc1cccc(/C=N/NC(=S)N2CCCC2)n1
inactive: [1]; at 1.2 µM -25% | [1]; at 3.7 µM -26% | [1]; at 11.0 µM 27% | [2]; at 1.2 µM -4% | [2]; at 3.7 µM 1% | [2]; at 11.0 µM 12% | [3]; at 1.2 µM -21% | [3]; at 3.7 µM -21% | [3]; at 11.0 µM -24% | [3]; at 33.0 µM -27% | [3]; at 100.0 µM 38% | [4]; at 1.2 µM -13% | [4]; at 3.7 µM -14% | [4]; at 11.0 µM 18% | [5]; at 1.2 µM -10% | [5]; at 3.7 µM -14% | [5]; [12] 26% | [5]; at 11.0 µM 35% | [6]; at 1.2 µM -24% | [6]; at 3.7 µM -21% | [6]; [12] 36% | [7]; at 1.2 µM 2% | [7]; at 3.7 µM 6% | [8]; [12] 25% | [8]; [13] 47% | [9]; at 1.2 µM -30% | [9]; at 3.7 µM -31% | [9]; at 11.0 µM 10% | [10]; [12] 2% | [11]; at 1.2 µM -13% | [11]; at 3.7 µM -8% | [11]; [12] 40% | [11]; at 11.0 µM 32%
active: [1]; at 33.0 µM 94% | [1]; at 100.0 µM 96% | [2]; at 33.0 µM 94% | [2]; at 100.0 µM 96% | [4]; at 33.0 µM 94% | [4]; at 100.0 µM 96% | [5]; at 33.0 µM 95% | [5]; [13] 94% | [5]; at 50.0 µM 86.3% | [5]; at 100.0 µM 95% | [6]; at 11.0 µM 73% | [6]; at 33.0 µM 94% | [6]; [13] 95% | [6]; at 50.0 µM 89.8% | [6]; at 100.0 µM 97% | [7]; at 11.0 µM 74% | [7]; at 33.0 µM 96% | [7]; at 100.0 µM 98% | [8]; at 50.0 µM 88.2% | [9]; at 33.0 µM 93% | [9]; at 100.0 µM 96% | [10]; [13] 94% | [10]; at 50.0 µM 87% | [11]; at 33.0 µM 95% | [11]; [13] 96% | [11]; at 50.0 µM 88.5% | [11]; at 100.0 µM 96%
